The values below come from PubChem BioAssay (NCATS).

Structures are written as SMILES. Records with an inconclusive call do not appear. A call without a number means that no potency is given here. Unmarked numbers belong to inactive results. Active and inactive are the calls of the source. Calls follow the shape of the dose curve; as a rule, active = well fitted inhibition curve with a large enough effect; inconclusive = small, poorly fitted or top-dose-only effect; inactive = flat fitted curve, though single readings scatter.
Also: nearly all actives have a fitted effect of over 60% in size.

The test system of one test is TAB165. Put plainly: qHTS profiling for inhibitors of Plasmodium falciparum proliferation (AID 504749). Also: potency is read from the fitted curve at half-maximal effect. The settings on record: P. falciparum in erythrocytes, SYBR Green DNA, 72 h; series mostly up to 28.7 µM; activity, negative = inhibition: at the top concentration. Summed up:
(§1)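 Fluorescence of SYBR Green-bound parasite DNA, read at 485/535 nm, served as the growth measure. Infected erythrocytes were cultured with compound 72 h; artemisinin (0.29 uM) and DMSO wells defined the normalization range.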
On the technique in general: In qHTS, concentration-response curves come from the screen itself.
For the compound `CC1OC(C)OC(C)O1` (configuration not stated), the Potency entry was “inactive”.
Still for that read-out and setting: to `O=c1[nH]c2ccccc2n1CCCN1CCC(n2c(=O)[nH]c3cc(Cl)ccc32)CC1` belongs 4.47 µM (active).

Another test concerns W2. The test is described as above. As to conditions: P. falciparum in erythrocytes, SYBR Green DNA, 72 h; series mostly up to 28.7 µM; activity, negative = inhibition: at the top concentration. Summed up:
as §1
As for `O=c1[nH]c2ccccc2n1C1CCN(CCCC(c2ccc(F)cc2)c2ccc(F)cc2)CC1`, the Potency is 3.79 µM (active).
The same measure, in the same setting: the result for `CC1OC(C)OC(C)O1` (configuration not stated) reads “inactive”.
On the same count and under the same terms, to `O=c1[nH]c2ccccc2n1CCCN1CCC(n2c(=O)[nH]c3cc(Cl)ccc32)CC1` belongs 6.75 µM (active).

Another test has as its system CRL-7250. Put plainly: qHTS assay to identify novel small-molecules to repurpose for Merkel cell carcinoma treatment (AID 1296009). As to conditions: MCC and control cell lines, CellTiter-Glo viability, 72 h; series mostly up to 44.8 µM; activity change, negative = cytotoxicity: at the top concentration. A digest of the protocol: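 Luminescence from CellTiter-Glo, read 10 min after addition at room temperature, reported viability following a 72 hr, 37 degree celsius treatment with NPC or MIPE compounds in titration; values normalized to plate controls.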
`CN(C)CCc1c[nH]c2ccc(C[C@H]3COC(=O)N3)cc12`: the compound was called inactive.
Same read-out and setting: to `CO/N=C1\CN(c2nc3c(cc2F)c(=O)c(C(=O)O)cn3C2CC2)CC1CN` (configuration not stated) belongs “inactive”; to `Cc1cccc(C)c1OCC(C)N` (configuration not stated), “inactive”.
The same measure, in the same setting: to `O=C1NC(c2ccccc2)(c2ccccc2)C(=O)N1COP(=O)(O)O` belongs “inactive”.
On the same count and under the same terms, the result for `CN1CCN(CCCN2c3ccccc3Sc3ccc(Cl)cc32)CC1` reads “inactive”; that for `O=C1[C@H](CC[C@H](O)c2ccc(F)cc2)[C@@H](c2ccc(O)cc2)N1c1ccc(F)cc1`, “inactive”; that for `Cc1ccnc2c1NC(=O)c1cccnc1N2C1CC1`, “inactive”.
With `CN1CCC(=C2c3ccccc3C=Cc3ccccc32)CC1`, the call was inactive.
Still for that read-out and setting: the result for `CS(=O)(=O)CCNCc1ccc(-c2ccc3ncnc(Nc4ccc(OCc5cccc(F)c5)c(Cl)c4)c3c2)o1` reads “inactive”.
Same read-out and setting: to `CCOc1ccc2ccccc2c1C(=O)N[C@@H]1C(=O)N2[C@@H]1SC(C)(C)[C@@H]2C(=O)O` belongs “inactive”.
Same read-out and setting: the result for `CN(CCOc1ccc(NS(C)(=O)=O)cc1)CCc1ccc(NS(C)(=O)=O)cc1` reads “inactive”; that for `CN(C)[C@@H]1C(=O)C(C(N)=O)=C(O)[C@@]2(O)C(=O)C3=C(O)c4c(O)ccc(Cl)c4[C@@H](O)[C@H]3C[C@@H]12`, “inactive”.
As to `Cc1nc(-c2ccc(OCC(C)C)c(C#N)c2)sc1C(=O)O`, the compound was called inactive.
Still for that read-out and setting: the result for `CCCNCC(O)COc1ccccc1C(=O)CCc1ccccc1` (configuration not stated) reads “inactive”; that for `Cn1ccc2cc3c(cc21)CCN3C(=O)Nc1cccnc1`, “inactive [at 17.4 µM]”.
On the same count and under the same terms, the result for `O=NN(CCCl)C(=O)NCCCl` reads “inactive”.
With `CC1=C(C(=O)O)N2C(=O)[C@@H](NC(=O)[C@H](N)c3ccc(O)cc3)[C@H]2SC1`, the outcome was inactive.
The same measure, in the same setting: the result for `CCN(CC)CCCC(C)Nc1ccnc2cc(Cl)ccc12` (configuration not stated) reads “inactive [at 9.27 µM]”; that for `CN(C)C(=N)N=C(N)N`, “inactive”.
Take `COc1ccccc1OCC(O)COC(N)=O` (configuration not stated): the outcome was inactive.
Still for that read-out and setting: the result for `O=c1[nH]c2ccccc2n1CCCN1CCC(n2c(=O)[nH]c3cc(Cl)ccc32)CC1` reads “inactive”.
Still for that read-out and setting: to `CC(c1cc2ccccc2s1)N(O)C(N)=O` (configuration not stated) belongs “inactive”; to `CN(C)c1nc(N(C)C)nc(N(C)C)n1`, “inactive”; to `CS(=O)c1ccc(-c2nc(-c3ccc(F)cc3)c(-c3ccncc3)[nH]2)cc1` (configuration not stated), “inactive”.
The same measure, in the same setting: the result for `Nc1cc(-c2ccncc2)c[nH]c1=O` reads “inactive”; that for `CCN(CC)C(=S)SSC(=S)N(CC)CC`, “inactive”; that for `Cc1ccc(C)c(OCCCC(C)(C)C(=O)O)c1`, “inactive”.
Turning to `CC(S)C(=O)NCC(=O)O` (configuration not stated), the call was inactive.
Regarding `OCCN(CCO)c1nc(N2CCCCC2)c2nc(N(CCO)CCO)nc(N3CCCCC3)c2n1`, the “activity change, negative = cytotoxicity” value was -5.55%.
Consider `COc1cc2nc(N3CCN(C(=O)C4CCCO4)CC3)nc(N)c2cc1OC` (configuration not stated), for which the compound was classed as inactive.
On to `C[C@@H]1CC(=O)NN=C1c1ccc(NN=C(C#N)C#N)cc1`, for which the compound was classed as inactive.
Same read-out and setting: to `O=C1NC(=O)C(c2ccccc2)(c2ccccc2)N1` belongs “inactive”; to `CC(C)(C(=O)O)c1ccc(C(O)CCCN2CCC(C(O)(c3ccccc3)c3ccccc3)CC2)cc1` (configuration not stated), “inactive”; to `O=C(O)CCNC(=O)c1ccc(N=Nc2ccc(O)c(C(=O)O)c2)cc1`, “inactive”.
Still for that read-out and setting: to `CC(C(=O)O)c1cccc(C(=O)c2ccccc2)c1` (configuration not stated) belongs “inactive”; to `Cc1ccc(S(=O)(=O)NC(=O)NN2CC3CCCC3C2)cc1` (configuration not stated), “inactive”; to `CC12CC3CC(C)(C1)CC(N)(C3)C2`, “inactive”.
